Measured values from PubChem BioAssay AID1159580 (chemical genetic matrix, 2015).
The whole screen tested about 5,500 compounds, of which about 2,000 (36%) were called active. Another 18% or so got no clear call; they are omitted. Cut-off read from the data, not from the text of the source: active = normalized growth mostly below about 0.91 (no sharp cut-off); inconclusive = no clear call, values can overlap the other calls; inactive = mostly above about 0.92. This is one part of the list.

Assay: chemical genetic growth profiling, strain panel (AID 1159580);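 note: tested at 20 µM; growth read once vehicle control cultures reached saturation at 30 °C; 1 = growth at the plate median or of vehicle wells; lower values mean less growth of the strain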
Conditions: growth OD

Measured: normalized growth

CC1(C)C(=O)[C@@H]2O[C@@H]2[C@@]2(C)C1C[C@@H](O)[C@]1(C)C2CC[C@@]2(C)[C@H](c3ccoc3)OC(=O)C3OC321 (some centres not stated)
inactive: S. cerevisiae deletion strains, locus YJL187C, strain SWE1, stronger effect = lower value 0.994 | S. cerevisiae deletion strains, locus YJR043C, strain POL32, stronger effect = lower value 0.998 | S. cerevisiae deletion strains, locus YJR066W, strain TOR1, stronger effect = lower value 0.926 | S. cerevisiae deletion strains, locus YKL009W, strain mrt4, stronger effect = lower value 1.02 | S. cerevisiae deletion strains, locus YKL068W, stronger effect = lower value 0.993 | S. cerevisiae deletion strains, locus YKL085W, strain MDH1 (second series), stronger effect = lower value 0.997 | S. cerevisiae deletion strains, locus YKL085W, strain MDH1, stronger effect = lower value 0.997 | S. cerevisiae deletion strains, locus YKL160W, strain elf1, stronger effect = lower value 0.998 | S. cerevisiae deletion strains, locus YKR001C, strain vps1, stronger effect = lower value 0.979 | S. cerevisiae deletion strains, locus YKR026C, strain gcn3, stronger effect = lower value 0.995 | S. cerevisiae deletion strains, locus YKR091W, strain srl3, stronger effect = lower value 0.992 | S. cerevisiae deletion strains, locus YLL001W, strain dnm1, stronger effect = lower value 0.99 | S. cerevisiae deletion strains, locus YLL026W, stronger effect = lower value 0.99 | S. cerevisiae deletion strains, locus YLL041C, strain sdh2, stronger effect = lower value 0.999 | S. cerevisiae deletion strains, locus YLR027C, strain aat2, stronger effect = lower value 0.984 | S. cerevisiae deletion strains, locus YLR039C, strain RIC1, stronger effect = lower value 1.11 | S. cerevisiae deletion strains, locus YLR058C, strain SHM2, stronger effect = lower value 0.997 | S. cerevisiae deletion strains, locus YLR102C, strain apc9, stronger effect = lower value 0.987 | S. cerevisiae deletion strains, locus YLR113W, strain HOG1, stronger effect = lower value 1.01 | S. cerevisiae deletion strains, locus YLR221C, strain rsa3, stronger effect = lower value 0.999 | S. cerevisiae deletion strains, locus YLR258W, strain gsy2, stronger effect = lower value 1.02 | S. cerevisiae deletion strains, locus YLR262C, strain YPT6 (second series), stronger effect = lower value 0.973 | S. cerevisiae deletion strains, locus YLR268W, strain sec22, stronger effect = lower value 0.987 | S. cerevisiae deletion strains, locus YLR320W, strain mms22, stronger effect = lower value 0.998 | S. cerevisiae deletion strains, locus YLR330W, strain CHS5, stronger effect = lower value 1 | S. cerevisiae deletion strains, locus YLR342W, strain FKS1 (second series), stronger effect = lower value 0.992 | S. cerevisiae deletion strains, locus YLR342W, strain FKS1, stronger effect = lower value 0.999 | S. cerevisiae deletion strains, locus YLR357W, strain rsc2, stronger effect = lower value 0.968 | S. cerevisiae deletion strains, locus YLR370C, strain arc18, stronger effect = lower value 0.995 | S. cerevisiae deletion strains, locus YLR371W, strain rom2, stronger effect = lower value 0.982 | S. cerevisiae deletion strains, locus YLR384C, strain iki3, stronger effect = lower value 1.02 | S. cerevisiae deletion strains, locus YLR418C, strain cdc73, stronger effect = lower value 0.919 | S. cerevisiae deletion strains, locus YML016C, strain PPZ1, stronger effect = lower value 1.01 | S. cerevisiae deletion strains, locus YML032C, strain rad52, stronger effect = lower value 0.994 | S. cerevisiae deletion strains, locus YML120C, strain ndi1, stronger effect = lower value 1 | S. cerevisiae deletion strains, locus YML124C, strain tub3, stronger effect = lower value 0.996 | S. cerevisiae deletion strains, locus YMR058W, strain fet3, stronger effect = lower value 1 | S. cerevisiae deletion strains, locus YMR078C, strain ctf18, stronger effect = lower value 0.994 | S. cerevisiae deletion strains, locus YMR125W, strain sto1, stronger effect = lower value 1 | S. cerevisiae deletion strains, locus YMR129W, stronger effect = lower value 1 | S. cerevisiae deletion strains, locus YMR205C, strain PFK2, stronger effect = lower value 0.999 | S. cerevisiae deletion strains, locus YMR223W, strain ubp8, stronger effect = lower value 0.979 | S. cerevisiae deletion strains, locus YMR231W, strain pep5, stronger effect = lower value 0.98 | S. cerevisiae deletion strains, locus YMR263W, strain SAP30, stronger effect = lower value 0.974 | S. cerevisiae deletion strains, locus YMR307W, strain GAS1, stronger effect = lower value 0.938 | S. cerevisiae deletion strains, locus YNL067W, strain RPL9B, stronger effect = lower value 0.982 | S. cerevisiae deletion strains, locus YNL071W, strain lat1, stronger effect = lower value 0.998 | S. cerevisiae deletion strains, locus YNL183C, strain NPR1, stronger effect = lower value 0.951 | S. cerevisiae deletion strains, locus YNL209W, strain ssb2, stronger effect = lower value 1.01 | S. cerevisiae deletion strains, locus YNL233W, strain BNI4, stronger effect = lower value 0.99 | S. cerevisiae deletion strains, locus YNL248C, strain rpa49, stronger effect = lower value 0.991 | S. cerevisiae deletion strains, locus YNL250W, strain rad50, stronger effect = lower value 0.982 | S. cerevisiae deletion strains, locus YNL271C, strain bni1, stronger effect = lower value 0.989 | S. cerevisiae deletion strains, locus YNL298W, strain CLA4, stronger effect = lower value 0.971 | S. cerevisiae deletion strains, locus YNL307C, strain MCK1, stronger effect = lower value 0.967 | S. cerevisiae deletion strains, locus YNL322C, strain KRE1 (second series), stronger effect = lower value 1 | S. cerevisiae deletion strains, locus YNR049C, strain mso1, stronger effect = lower value 1.01 | S. cerevisiae deletion strains, locus YNR052C, strain pop2, stronger effect = lower value 0.964 | S. cerevisiae deletion strains, locus YOL006C, strain TOP1, stronger effect = lower value 0.992 | S. cerevisiae deletion strains, locus YOL012C, strain htz1 0.956 | S. cerevisiae deletion strains, locus YOL147C, strain pex11, stronger effect = lower value 0.988 | S. cerevisiae deletion strains, locus YOR001W, strain rrp6, stronger effect = lower value 1.02 | S. cerevisiae deletion strains, locus YOR061W, strain CKA2, stronger effect = lower value 1.01 | S. cerevisiae deletion strains, locus YOR069W, strain VPS5, stronger effect = lower value 1 | S. cerevisiae deletion strains, locus YOR070C, strain gyp1, stronger effect = lower value 0.992 | S. cerevisiae deletion strains, locus YOR080W, strain dia2, stronger effect = lower value 0.988 | S. cerevisiae deletion strains, locus YOR083W, strain WHI5, stronger effect = lower value 0.992 | S. cerevisiae deletion strains, locus YOR106W, strain vam3, stronger effect = lower value 0.995 | S. cerevisiae deletion strains, locus YOR136W, strain idh2, stronger effect = lower value 0.975 | S. cerevisiae deletion strains, locus YOR144C, strain elg1, stronger effect = lower value 0.985 | S. cerevisiae deletion strains, locus YOR184W, strain ser1, stronger effect = lower value 0.978 | S. cerevisiae deletion strains, locus YOR231W, strain MKK1, stronger effect = lower value 0.983 | S. cerevisiae deletion strains, locus YOR265W, strain rbl2, stronger effect = lower value 0.983 | S. cerevisiae deletion strains, locus YOR270C, strain vph1, stronger effect = lower value 0.946 | S. cerevisiae deletion strains, locus YOR290C, strain snf2, stronger effect = lower value 0.968 | S. cerevisiae deletion strains, locus YOR316C, strain cot1, stronger effect = lower value 0.992 | S. cerevisiae deletion strains, locus YPL051W, strain arl3, stronger effect = lower value 0.986 | S. cerevisiae deletion strains, locus YPL078C, strain atp4, stronger effect = lower value 1.01 | S. cerevisiae deletion strains, locus YPL106C, strain sse1, stronger effect = lower value 1 | S. cerevisiae deletion strains, locus YPL240C, strain hsp82, stronger effect = lower value 1.01 | S. cerevisiae deletion strains, locus YPL256C, strain CLN2, stronger effect = lower value 0.952 | S. cerevisiae deletion strains, locus YPR119W, strain clb2, stronger effect = lower value 0.982 | S. cerevisiae deletion strains, locus YPR141C, strain kar3, stronger effect = lower value 0.992 | S. cerevisiae deletion strains, locus YPR163C, strain tif3, stronger effect = lower value 0.979 | S. cerevisiae deletion strains, locus YPR167C, strain met16, stronger effect = lower value 0.982 | S. cerevisiae deletion strains, strain wtn01, stronger effect = lower value 0.999 | S. cerevisiae strains, strain wild type, stronger effect = lower value 0.994
